# Reference: PubChem BioAssay (EPA / NIEHS)
# Results filed as inconclusive are left out. The source made the active and inactive calls. Rule for the calls: active = hit-call score of the fitted dose curve at least 0.9, where 1 is the maximum; inconclusive = response in the unintended direction; inactive = score below 0.9.
# Legend:
# [1] = target: Estrogen receptor (Homo sapiens) (UniProt P03372); experiment: OT_ER_ERaERa_1440: Odyssey Thera (OT) 24-hour HEK293T Protein-Complementation Assay for Estrogen Receptor-alpha/-alpha Homodimer (AID 2283349);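 note: hits raise fluorescence above DMSO for agonists and antagonists alike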
# Summary of the method: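 HEK293T cells stably expressing the human ER alpha ligand-binding domain (aa 310-547) as a homodimer PCA were dosed for 24 hours. Fluorescence intensity was read by laser scanning cytometry, and gain of signal was fitted relative to DMSO vehicle.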
# [2] = target: Estrogen receptor (Homo sapiens) (UniProt P03372); experiment: OT_ER_ERaERa_0480: Odyssey Thera (OT) 8-hour HEK293T Protein-Complementation Assay for Estrogen Receptor-alpha/-alpha Homodimer (AID 2283351);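 note: rise in fluorescence from reassembled reporter fragments on ERα LBD homodimer in nucleus or whole cell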
# Summary of the method: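 The readout is complementation of fragments fused to the human ER alpha ligand-binding domain (aa 310-547), stably expressed in HEK293T cells. After 8 h of exposure, the increase in nuclear/cytoplasmic fluorescence was measured by laser scanning cytometry and fitted relative to DMSO.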
# [3] = target: Estrogen receptor (Homo sapiens) (UniProt P03372); experiment: NVS_NR_hER: NovaScreen (NVS) Nuclear Receptor Binding Assay for human Estrogen Receptor (ER) (AID 2283348)
# Summary of the method: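 Radioligand competitive displacement binding to estrogen receptor from MCF7 extract, cell-free; 18 h after dosing, scintillation read-out. Primary screen in duplicate at 25 uM; actives followed up in concentration series; loss of signal vs DMSO.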
# Estrogen receptor (Homo sapiens), sequence (P03372 whole entry, looked up, the tested form may be a part): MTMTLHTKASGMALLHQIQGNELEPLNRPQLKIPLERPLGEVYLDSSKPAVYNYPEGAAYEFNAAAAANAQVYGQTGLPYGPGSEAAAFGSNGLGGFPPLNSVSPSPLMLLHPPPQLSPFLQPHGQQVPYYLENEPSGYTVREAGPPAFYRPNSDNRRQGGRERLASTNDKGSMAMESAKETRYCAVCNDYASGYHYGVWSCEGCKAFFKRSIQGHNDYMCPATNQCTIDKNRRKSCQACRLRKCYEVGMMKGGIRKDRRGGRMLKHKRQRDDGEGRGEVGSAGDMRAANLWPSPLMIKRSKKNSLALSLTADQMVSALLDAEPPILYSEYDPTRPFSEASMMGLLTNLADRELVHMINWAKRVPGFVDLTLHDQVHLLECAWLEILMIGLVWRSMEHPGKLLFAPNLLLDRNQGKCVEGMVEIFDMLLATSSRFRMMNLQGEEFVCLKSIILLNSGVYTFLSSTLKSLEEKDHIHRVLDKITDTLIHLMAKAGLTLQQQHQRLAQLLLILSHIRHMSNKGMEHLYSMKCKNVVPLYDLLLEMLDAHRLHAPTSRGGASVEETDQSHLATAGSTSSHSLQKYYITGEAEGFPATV
SMILES,outcome [1],outcome [2],outcome [3]
O=C(C(Cl)Cl)N1CCOC12CCCCC2,inactive,inactive,–
CC1=NN(c2cc(S(=O)(=O)O)ccc2Cl)C(=O)C1N=Nc1ccccc1 (stereo unspecified),inactive,inactive,–
CNC(=S)NN,inactive,inactive,–
Cn1c([N+](=O)[O-])cnc1COC(N)=O,inactive,inactive,–
CCCCCCCC/C=C\CCCCCCCC(=O)O,inactive,inactive,–
O=C(O)CCCCCCCCCC(=O)O,–,–,inactive
CC(C)=CCC[C@H](C)CCO,inactive,inactive,–
CC(=O)NS(=O)(=O)c1ccc(N)cc1,–,–,inactive
CCCCC(CC)CCC(CC(C)C)OS(=O)(=O)O (stereo unspecified),inactive,inactive,–
Cc1cc(C)c(C(=O)O)c(C)c1,inactive,inactive,–
CC(C)(C)C(=O)CCc1ccc(Cl)cc1,–,–,inactive
CC(C)c1ccc2cc(C(C)C)ccc2c1,inactive,inactive,–
C=C[Si](C)(C)O[Si](C)(C)C=C,inactive,inactive,–
CCCc1ccc(OC)cc1,inactive,inactive,–
C1CN(SSN2CCOCC2)CCO1,inactive,inactive,–
CC(C)(C)c1ccc(-c2ccc(C(C)(C)C)cc2)cc1,inactive,inactive,–
CCCCOCCOC(=O)COc1nc(Cl)c(Cl)cc1Cl,inactive,inactive,–
O=C1C(N(CO)C(=O)NCO)N(CO)C(=O)N1CO (stereo unspecified),inactive,inactive,–
O=C1CCCC1,inactive,inactive,–
CCCCCCCOC(=O)CCC,inactive,inactive,–
Cc1ccc(C(C)(C)C)cc1,inactive,inactive,–
C=CC(=O)NC(C)(C)CS(=O)(=O)O,inactive,inactive,–
